Screens: PubChem BioAssay, ICCB-Longwood Screening Facility, Harvard Medical School
The entries come from a sample that favours hits as a whole.
S aureus helic: S. aureus DNA helicase inhibition; actives 0.05% (n = 120,000); inhibition, % (no concentration beside the values); purified S. aureus helicase, fluorescence unwinding assay; in the data active means inhibition above about 25%, passing the limit was not always enough
Sa growth inh: inhibitors of Staphylococcus aureus growth at 42 °C; S. aureus RN4220 growth, OD600, 20 h; hits give low values; relative growth, % (no concentration beside the values); AID 720641; actives 0.53% (n = 170,000);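 active means relative growth at most 50% at the other temperature and 20+ points below 30 °C, or under 10% at both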
Large screens that a line does not name were inactive; ! = not active in a repeat.

O=S(=O)(Cc1ccccc1)NC(c1ccccc1)c1nnc(-c2ccccc2)o1 (stereo not drawn)	none
COc1cccc2c1C(=O)c1c(O)c3c(c(O)c1C2=O)C[C@@](O)(C(C)=O)C[C@@H]3O[C@H]1C[C@H](N)[C@H](O)[C@H](C)O1	none (no result: S aureus helic)
CCN(CC(=O)NC1CCS(=O)(=O)C1)CC(=O)c1c(N)n(Cc2ccccc2)c(=O)n(C)c1=O (stereo not drawn)	none
C=COC(=O)CSc1nc(C)cc(C)c1C#N	none
NS(=O)(=O)c1ccc(-c2ccc(/C=N/NC(=O)c3cccnc3)o2)cc1	none
Cc1ccc(-n2c(SC/C(O)=C(\C#N)c3nc4ccccc4[nH]3)nc3ccccc3c2=O)cc1	none
CCN(CC)c1ccc2c(c1)CCCN2	Sa growth inh 4.2
COc1cccc2c1C(=O)c1c(O)c3c(c(O)c1C2=O)C[C@@](O)(C(=O)CO)C[C@@H]3O[C@H]1C[C@H](N)[C@@H](O)[C@H](C)O1	Sa growth inh 2.0 (no result: S aureus helic)
O=C(O)c1cn(C2CC2)c2cc(N3CCNCC3)c(F)cc2c1=O	Sa growth inh 0.7! (no result: S aureus helic)
O=C(CCN1C(=O)c2ccccc2C1=O)Oc1ccc(Cl)cc1	none
COc1ccc(CCNC(=O)c2ccc3c(=O)n(Cc4ccc5c(c4)OCO5)c(=O)[nH]c3c2)cc1OC	none
Cc1sc2nc[nH]c(=O)c2c1-c1ccccc1	none (no result: Sa growth inh)
c1cc2cc(C3=NCCN3)ccc2cc1C1=NCCN1	S aureus helic 46
COC(=O)c1ccc(COC(=O)c2cc(-c3ccco3)nc3ccccc23)cc1	none
Fc1ccc(Nc2nc3nonc3nc2Nc2ccccc2F)cc1	Sa growth inh -0.6
COc1cc(NC(=O)Nc2ccccc2C)cc(OC)c1	none
O=C(Nc1ccc(Cl)c(Cl)c1)OCc1cccnc1	Sa growth inh 8.0
O=C(Oc1ccc(Cl)cc1)c1cc(-c2ccc3c(c2)OCCO3)on1	none (no result: S aureus helic)
O=C(Nc1c[nH]c2ccccc12)N1CCOCC1	Sa growth inh 3.5
Cc1cc(C)cc(OC(=O)c2cc(-c3ccc4c(c3)OCCO4)on2)c1	Sa growth inh 1.7 (no result: S aureus helic)
O=C(/C=C(\O)c1ccccc1)C(=O)Nc1cccc(F)c1	Sa growth inh -0.6
C=CCn1c(O)c(C2=c3cc(Br)ccc3=NC2=O)c2ccccc21	Sa growth inh 1.4
CCc1c(C)sc2c1CCN(C(=O)Nc1cc(C)cc(C)c1)C2c1ccccc1 (stereo not drawn)	none (no result: S aureus helic)
Cc1nc(-c2ccc3[nH]c(=O)oc3c2)cs1	Sa growth inh -1.1
CC1COC2=C(N3CCN(C)CC3)C(F)=CC3C(=O)C(C(=O)O)=CN1C23 (stereo not drawn)	Sa growth inh -0.5
Oc1ccccc1C1CC(c2cccc(Br)c2)=NC(c2ccc(Br)cc2)N1 (stereo not drawn)	none
CCCCNC(=O)c1cc(C)on1	none
Cc1conc1NC(c1cccs1)c1ccc2cccnc2c1O (stereo not drawn)	Sa growth inh 3.1
CC(C)NC(=O)CSc1n[nH]c(-c2ccncc2)n1	none
CCS(=O)(=O)c1ncc(Cl)c(C(=O)Nc2ccc(S(=O)(=O)N(C)c3ccccc3)cc2)n1	none (no result: S aureus helic)
CC[C@H]1OC(=O)[C@H](C)[C@@H](O[C@H]2C[C@@](C)(OC)[C@@H](O)[C@H](C)O2)[C@H](C)[C@@H](O[C@@H]2O[C@H](C)C[C@H](N(C)C)[C@H]2O)[C@](C)(O)C[C@@H](C)CN(C)[C@H](C)[C@@H](O)[C@]1(C)O	Sa growth inh -0.9 (no result: S aureus helic)
C=CCNc1nc(C(=O)OCc2nnc(-c3ccc(Br)cc3)o2)cs1	none
CCN1CCN(Cc2cc(Cl)c3cccnc3c2O)CC1	none
CCOC(=O)C1=C(C)Nc2ncnn2C1	none
N#CC1(NC(=O)CSc2nnc(COc3ccccc3F)n2-c2ccccc2)CCCCC1	none
O=C(NC1CCCCC1)c1sc(=S)n2c1[nH]c(=O)c1ccccc12	Sa growth inh -0.2
C[N+](C)(CCOc1ccccc1)Cc1ccccc1 (tested in a mixture with another compound)	none
Cc1ccc2nc(CCC(=O)N3CCCCCC3)[nH]c2c1	none
CCCC(=O)Nc1ccc(C(=O)Cn2nnc(-c3cccc(F)c3)n2)cc1	none
COc1ccc(CCC(O)C2(O)CCCCC2)cc1 (stereo not drawn)	none
O=C(O)CCCn1cc(NC(=O)c2ccc(Cl)cc2)cn1	none
Cc1cc(C)cc(OC(=O)CCN2C(=O)c3ccccc3C2=O)c1	Sa growth inh -1.1
COc1ccc(C(=O)OCC(=O)NC23CC4CC(CC(C4)C2)C3)cc1S(=O)(=O)N1CCOCC1	none
COc1c(N2CCNC(C)C2)c(F)cc2c(=O)c(C(=O)O)cn(C3CC3)c12 (stereo not drawn)	Sa growth inh -0.9 (no result: S aureus helic)
COc1cccc(-n2nnnc2S(=O)(=O)Cc2ccccc2)c1	Sa growth inh -1.1
Cc1ccc(C)c(-c2nnc(NC(=O)c3ccccc3S(C)(=O)=O)o2)c1	Sa growth inh 2.0
CC(C)CN(CC(C)C)S(=O)(=O)c1ccc(C(=O)O)cc1	none
Cc1cccc(C)c1-n1nnnc1S(=O)(=O)Cc1ccccc1Cl	none
O=C1/C(=C/c2cccnc2)c2ccccc2N1c1ccccc1	Sa growth inh 8.4
C=CCn1c(C)cc(C(=O)COC(=O)C2CCN(C(=O)Nc3ccccc3)CC2)c1C	none
CO[C@H]1/C=C/O[C@@]2(C)Oc3c(C)c(O)c4c(O)c(c(C=NN5CCN(C)CC5)c(O)c4c3C2=O)NC(=O)/C(C)=C\C=C\C(C)[C@H](O)[C@@H](C)[C@@H](O)[C@@H](C)[C@@H](OC(C)=O)[C@@H]1C (stereo partly drawn)	Sa growth inh 1.3 (no result: S aureus helic)
CC1CC(C)(C)OC(c2ccccc2)O1 (stereo not drawn)	none
c1cc2c(cc1C1CCCCC1)c1c3n2CCN=C3CCC1	Sa growth inh -2.0
O=C(Nc1ccccc1)Nc1c[nH]c2ccccc12	none
c1coc(C2=NCCN2)c1	none
Cc1nc2nc(NC(=O)C(C)Oc3ccccc3)nn2c(C)c1Cl (stereo not drawn)	none
C=CCn1c(O)c(N=O)c2ccccc21	none
O=C(Nc1cccnc1)c1c(O)c2c(n(C3CC3)c1=O)CCCC2	none
CCC(C)NC(=O)CSC1=N/C(=C/c2ccc(OC)cc2)C(=O)N1Cc1ccco1 (stereo not drawn)	none
COC(=O)c1c2c(n3ccc(C)cc13)C(=O)c1ccccc1C2=O	Sa growth inh 7.5
C=CCn1c(=O)c2c(ncn2C)n(C)c1=O	none
Cc1noc(C)c1COc1cccc(C(=O)N2CCN(c3ccccc3)CC2)c1	none
Oc1c(C(O)(C(F)(F)F)C(F)(F)F)ccc2cccnc12	Sa growth inh -0.3
CS(=O)(=O)c1sc(Br)c2c1C(=O)CCC2	none (no result: S aureus helic)
Cc1ccc(S(=O)(=O)N2CCN(C(=O)COC(=O)/C=C/c3ccc(C)o3)CC2)c(C)c1	none
CC[n+]1c(/C=C/Nc2ccccc2)sc2ccccc21	none
CN(C)CCc1cc2c(c3c1ccc1ccccc13)OCO2	S aureus helic 45
Cc1cccc(Nc2ccccc2C(=O)OC(C)C(=O)N2CCN(C(=O)c3ccco3)CC2)c1C (stereo not drawn)	none
Nc1ccc(Oc2ccc(C(F)(F)F)cc2)nc1	none (no result: S aureus helic)
CC(CN=CC1=C(O)CC(C)(C)CC1=O)N=CC1=C(O)CC(C)(C)CC1=O (stereo not drawn)	none
CC1CCCCN1S(=O)(=O)c1ccc(NC(=O)/C=C/c2ccco2)cc1 (stereo not drawn)	none
NC1CCN(c2nc3c(cc2F)c(=O)c(C(=O)O)cn3-c2ccc(F)cc2F)C1 (stereo not drawn)	Sa growth inh -1.0 (no result: S aureus helic)
Oc1c(CN2CCOCC2)cc(Cl)c2cccnc12	Sa growth inh 1.3
CN1/C(=C\C(=O)CN2C(=O)NC3(CCCCC3)C2=O)C(C)(C)c2ccccc21	none
CC(=O)Nc1nonc1NC(C)=O	none
COc1ccc(-c2nnc(SC(C)c3nc4ccccc4c(=O)[nH]3)n2CC2CCCO2)cc1 (stereo not drawn)	none
O=C(OCC(=O)c1c[nH]c2ccccc12)c1ccc2c(c1)OCCO2	none
CN1CCN(NC(=O)Cc2cccs2)CC1	none
COc1cccc(NC(=O)Cn2ccc3c(OC)cccc3c2=O)c1	none
C[n+]1ccc(/C=C\c2ccco2)c2ccccc21	Sa growth inh 3.2
Oc1ccc2ccccc2c1Sc1nnnn1-c1ccccc1	none
CCOC(=O)c1ccccc1NC(=O)N1CCc2c(sc(C)c2CC)C1c1ccccc1 (stereo not drawn)	none (no result: S aureus helic)
Oc1c(CN2CCCCC2)cc(Cl)c2cccnc12	none (no result: Sa growth inh)
